According to PubChem BioAssay AID720648 (The Scripps Research Institute Molecular Screening Center, 2013):
Several values for one entry are separate records, joined by “and”; a condition that tells them apart may be missing. Equal entries are not always repeated. Screen size: about 370,000 compounds; about 3,100 (0.84%) were called active.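 How the source made its calls: active means inhibition above the mean of compounds lying between control limits plus 3 SD, set per campaign (cut at about 8.5% in these data); inactive means the rest.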 The list comes from a sample in which actives are over-represented; it also holds similar structures and randomly drawn compounds. Where a structure was tested more than once in an assay, its records may differ in their call.

What follows are molecules tested against Disintegrin and metalloproteinase domain-containing protein 17 (Homo sapiens) (UniProt P78536) (assay: inhibition of ADAM17 peptide cleavage – biochemical, QFRET, primary screen (AID 720648;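 further: 0% = DMSO-only wells as the low control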)). Details: recombinant ADAM17, EDANS/DABCYL FRET peptide cleavage; at 6.95 µM; stronger effect = higher value.
Disintegrin and metalloproteinase domain-containing protein 17 (Homo sapiens), sequence (P78536 215-824 limits assumed): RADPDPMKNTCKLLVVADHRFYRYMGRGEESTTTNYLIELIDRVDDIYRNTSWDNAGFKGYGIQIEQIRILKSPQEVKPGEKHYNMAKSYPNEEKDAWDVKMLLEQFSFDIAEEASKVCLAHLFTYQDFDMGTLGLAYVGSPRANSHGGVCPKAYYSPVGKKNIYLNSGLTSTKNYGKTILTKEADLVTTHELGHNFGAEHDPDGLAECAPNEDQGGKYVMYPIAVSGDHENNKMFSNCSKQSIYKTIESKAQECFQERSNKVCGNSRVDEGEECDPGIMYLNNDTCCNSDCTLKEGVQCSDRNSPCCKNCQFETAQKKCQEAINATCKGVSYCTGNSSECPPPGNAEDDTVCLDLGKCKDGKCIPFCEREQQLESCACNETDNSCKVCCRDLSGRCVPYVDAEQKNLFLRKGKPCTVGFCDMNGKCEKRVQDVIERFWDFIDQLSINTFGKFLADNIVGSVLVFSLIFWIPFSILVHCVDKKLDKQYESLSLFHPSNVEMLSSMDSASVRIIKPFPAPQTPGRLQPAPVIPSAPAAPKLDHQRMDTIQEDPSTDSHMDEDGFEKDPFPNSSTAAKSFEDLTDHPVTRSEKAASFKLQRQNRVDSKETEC

SMILES	inhibition
NC(c1csc(NC(=O)Nc2cccc(C(F)(F)F)c2)n1)C1CCCCC1 (stereo not given)	3.01% (inactive)
COc1cc(NC(=O)C2CCCN(S(=O)(=O)c3ccc(C(C)(C)C)cc3)C2)cc(OC)c1 (stereo not given)	3.29% (inactive)
COc1ccc(CN(C)C(=O)CC(c2ccccc2)c2ccccc2)cc1	11% (active)
O=C(NCc1cccs1)C1CCN(S(=O)(=O)c2ccccc2[N+](=O)[O-])CC1	1.09% (inactive)
CC(C)c1ccc(S(=O)(=O)N2CCN(C(C)C(=O)NC3CCCC3)CC2)cc1 (stereo not given)	0.12% (inactive)
Cc1ccc(-n2c(COc3ccccc3)nnc2SCC(=O)Nc2ccc3c(c2)OCCO3)cc1	10.3% (active)
CCCn1nc(C(=O)NNC(=O)CCOc2ccccc2OCC)c2ccccc2c1=O	-0.01% (inactive)
COc1ccccc1C(=O)NCC(=O)NCCSc1ccc(Br)cc1	2.38% (inactive)
CCN(C(=O)[C@@H](C1CC1)[C@@H](O)c1ccc2ccccc2c1)c1ccccc1	-1.62% (inactive)
CNC(=S)N/N=C/c1ccc(OCc2ccccc2)c(Br)c1	-1.43% (inactive)
CC(C)C(C#CC1CC1)N(Cc1ccc2c(c1)OCO2)C(N)=NC(=O)/C=C/c1cccc(C(F)(F)F)c1 (stereo not given)	-3.71% (inactive)
CN1C(=O)C(CC(=O)Nc2ccccc2)S/C1=N/c1nccs1 (stereo not given)	-3.53% (inactive)
Cc1ccc(S(=O)(=O)N2C[C@]3(O)C[C@@H]4C(=O)N(c5ccccc5)C(=O)[C@@H]4C[C@]3(OC(=O)NC3CC3)C2)cc1	-1.11% (inactive)
C=CCOc1ccccc1/C=N/NC(=O)Cc1ccccc1	11.4% (active)
COc1ccc(-c2cc(C3CCN(c4ncccc4[N+](=O)[O-])CC3)[nH]n2)cc1	9.29% (active)
O=[N+]([O-])c1cc(S(=O)(=O)NCCc2ccccn2)ccc1Cl	0.55% (inactive)
CCN1C(=O)[C@H]2[C@@H](c3ccc(-c4ccc(OC)cc4)cc3)N[C@@](Cc3ccccc3)(C(=O)OC)[C@H]2C1=O	-1.71% (inactive)
COCCCNC(=O)C[C@H]1C[C@@]2(C(=O)OC)C(=C[C@H](C(C)(C)C)O[C@@H]2C)N(Cc2ccc(Cl)cc2Cl)C1=O	3.29% (inactive)
CC(c1c[nH]c2ccccc12)c1c(-c2ccccc2)n(C)c2ccccc12 (stereo not given)	-2.38% (inactive)
COc1ccc(S(=O)(=O)N2CCCCC2)cc1Br	9.21% (active)
Cc1ccc(C)c(OCCC(=O)Nc2cccc(S(=O)(=O)N3CCCC3)c2)c1	1.33% (inactive)
S=C(NCc1ccc(Cl)cc1)NC12CC3CC(CC(C3)C1)C2	14.9% (active)

SMILES	inhibition
CCCC[C@H]1C2CC(OC(=O)NCc3ccccc3)C(C2)[C@H]2CCCCN21 (stereo not given in full)	-10.2% (inactive)
C=C1C(C(C)C)N(C)C2=NC(c3ccccc3)CC(=O)N12 (stereo not given)	-5.62% (inactive)
O=C(Nc1ccccc1C(=O)NCCCn1ccnc1)c1ccc(Cl)cc1Cl	2.53% (inactive)
COc1ccc(-n2c(COc3ccccc3)nnc2SCC(=O)Nc2ccc3c(c2)OCO3)cc1	4.09% (inactive)
O=C1Nc2ccccc2OC1CC(=O)N1CCCCCCC1 (stereo not given)	-1.23% (inactive)
C=CCC[C@@H](Cc1ccc(F)cc1)C(=O)O[C@H](CNC(=O)[C@H](CC=C)CC(=O)N(CCO)Cc1ccccc1)c1ccccc1	13.4% (active)
Cc1ccc(C)c(NC(=S)NNC(=S)Nc2ccc(C(C)C)cc2)c1	11% (active)
Cc1ccc(CC2(C)C(=O)Nc3ccc(OC(F)(F)F)cc32)cc1 (stereo not given)	8.02% (inactive)
COc1ccc([N+](=O)[O-])cc1NCC(=O)c1ccc(C)cc1	0.13% (inactive)
CCOc1ccc(S(=O)(=O)NCCSc2ccccc2)cc1	6.1% (inactive)
O=C(Nc1cc(-c2ccccc2)nn1-c1ccccc1F)c1ccc([N+](=O)[O-])cc1	2.52% (inactive)
C=CCOC/C=C/C#CCN(CC=C)Cc1ccc(OC)cc1OC	-0.84% (inactive)
CCOC(=O)[C@]12CCCC3=C1N(CCC3)C(=O)[C@@H](CC(=O)N1CCSCC1)C2	0.18% (inactive)
COC(=O)N(C)C[C@@H]1OCc2cnnn2CCCC(=O)N([C@@H](C)CO)C[C@@H]1C	8.71% (active)
COC(=O)c1cccc(NS(C)(=O)=O)c1	-1.45% (inactive)
N#Cc1nc(Cc2cccc3ccccc23)oc1NCc1ccc2c(c1)OCO2	9.51% (active)
O=C(C(=O)N1CCC(CNS(=O)(=O)Cc2ccccc2)CC1)c1cc2ccccc2o1	-3.01% (inactive)
O=C1NC(=O)C(c2ccc(Cl)cc2)N1 (stereo not given)	35.4% (active)
C=CCN1C(=O)[C@@H](CC(=O)NCCCOCCCC)[C@]2(C(=O)OCC)CCCCC/C=C/12	-0.06% (inactive)
CC(C)(C)c1ccc(Cn2nnc3c(=O)[nH]c(C4CCCN(C(=O)c5ccco5)C4)nc32)cc1 (stereo not given)	-1.56% (inactive)
O=C(COC(=O)c1ccccn1)NNC(=O)c1ccc(Br)cc1	0.32% (inactive)
O=C(CC1SC(=Nc2ccccc2)N(Cc2ccccn2)C1=O)Nc1cccc(Cl)c1 (stereo not given)	9.62% (active)

SMILES	inhibition
C=CCN1C(=O)[C@@H](CC(=O)N2CCN(C(=O)c3ccco3)CC2)[C@]2(C(=O)OC)CCCCC=C12	1.66% (inactive)
O=C(OC12CCCN(C1)/C(=C/c1cccnc1)C2)C1CCCC1 (stereo not given)	1.56% (inactive)
COc1cccc(NC(=O)C2C(c3ccccc3)C2(Cl)Cl)c1 (stereo not given)	9.55% (active)
CCOC(=O)C1(Cc2ccccc2)CCN(Cc2cn(C(C)=O)c3ccccc23)CC1	-0.16% (inactive)
O=C(CN1CCCCCC1)Nc1ccc(S(=O)(=O)N2CCCCC2)cc1	-1.57% (inactive)
CCOC(=O)c1csc(NC(=O)Nc2cccc(OC)c2)n1	-0.26% (inactive)
COc1cccc(CNC(=O)C2CCCN(c3nc4ccccc4o3)C2)c1OC (stereo not given)	1.62% (inactive)
CC12C(=O)N(c3ccccc3)C(=O)C1C(c1ccccc1)N1CCCN12 (stereo not given)	0.41% (inactive)
Cn1c(Nc2ccccc2)cc(=O)n(C)c1=O	-0.84% (inactive)
CCOC(=O)c1cccc(NC(=O)CCn2nnc3ccccc32)c1	-1.7% (inactive)
COc1ccccc1C(=O)NCC(=O)OCC(=O)NNC(=O)c1ccc(Br)cc1	13% (active)
O=C(COc1ccccc1)Nc1nonc1NC(=O)COc1ccccc1	-4.34% (inactive)
COC(=O)C12C=C3CC(c4ccccc4)=C3C(=O)N1Cc1[nH]c3ccccc3c1C2 (stereo not given)	-5.87% (inactive)
CNC(=O)c1[nH]cnc1C(=O)N[C@@H](CC(C)C)C(=O)OCc1ccccc1	1.89% (inactive)
C=CCN(Cc1ccc2c(c1)OCO2)C(C#CC1CC1)C(C)(C)C (stereo not given)	-5.97% (inactive)
CCOc1ccccc1NC(=O)NC1CCCCCCC1	2.55% (inactive)
O=C1[C@H]2[C@@H](c3ccc(F)cc3)N3C(=O)N(c4ccc(C(F)(F)F)cc4)C(=O)[C@@]3(Cc3ccccc3)[C@H]2C(=O)N1C1CCCCC1	1.1% (inactive)
CCN(Cc1ccccc1)S(=O)(=O)c1cc(C(=O)O)ccc1OC	0.35% (inactive)
O=C(c1c[nH]c2ccccc12)N1CCC(Oc2cccnc2)CC1	1.77% (inactive)
CC(C)Oc1cc(F)ccc1-c1cc(C(=O)Nc2ccc(F)cc2)[nH]n1	2.41% (inactive)
CCOc1ccc(N2C(=O)CC(N(CCc3ccc(OC)c(OC)c3)C(=S)Nc3ccccc3)C2=O)cc1 (stereo not given)	9.32% (active) and 1.43% (inactive)
COc1ccc(-n2c(SCC(=O)Nc3ccccc3-c3ccccc3)nnc2-c2cccnc2)cc1	-1.39% (inactive)

SMILES	inhibition
CC1CC(=O)N(CC(=O)Nc2cccc(Cl)c2)c2ccccc2S1(=O)=O (stereo not given)	0.03% (inactive)
Nn1c(SCC(=O)Nc2cccc3ccccc23)nnc1-c1cc(-c2ccc(F)cc2)n[nH]1	-1.2% (inactive)
C[C@@H]1ON(C)[C@H]2C[C@H]3c4[nH]c5cccc(-c6ccc7c(c6)OCO7)c5c4CCN3C[C@@H]12	-16.2% (inactive)
CN(C)S(=O)(=O)c1cccc(NC(=O)COC(=O)/C=C/c2cccs2)c1	-0.31% (inactive)
COc1ccc(C(=O)OCCN2CCN(C3CN(Cc4cn(Cc5ccccc5F)nn4)S(=O)(=O)C3)CC2)cc1OC (stereo not given)	-4.52% (inactive)
CN(C)c1ccc(NC(=S)N(CCc2ccccc2)C2CC(=O)N(c3c(Cl)cccc3Cl)C2=O)cc1 (stereo not given)	2.09% (inactive)
CN[C@H]1C[C@H]2c3cc(N4CCOCC4)ccc3CCN2C[C@H]1[C@H](C)O	-6.65% (inactive)
COc1cccc(CNC(C)C(=O)Nc2ccc(S(=O)(=O)N3CCCC3)cc2)c1 (stereo not given)	-0.82% (inactive)
O=C(Nc1ccc(Br)cc1)OCCN1C(=O)CCC12CCC(c1ccccc1)CC2 (stereo not given)	-0.94% (inactive)
O=C(CNS(=O)(=O)c1ccccc1F)N1CCN(c2ccccn2)CC1	-2.81% (inactive)
CC1Cc2ccccc2N1C(=O)CSc1nc2ccccc2o1 (stereo not given)	2.14% (inactive)
CC(C)(C)CC(=O)Nc1nc(C(N)Cc2ccc(C(F)(F)F)cc2)cs1 (stereo not given)	-1.9% (inactive)
Nn1c(SCC(=O)N2c3ccccc3Sc3ccccc32)nnc1-c1n[nH]c2c1CCC2	5.84% (inactive)
CCn1c(Cc2cccs2)nnc1SCC(=O)c1ccc(C)cc1	9.16% (active)
CCCC1CCC2(CCCN2CCOC(=O)NCc2ccccc2)CC1 (stereo not given)	-6.91% (inactive)
O=Nc1c(O)cc(O)c2ccccc12	10.5% (active)
CCCN(CC(=O)NC(=O)NC1CCCCC1)CC(=O)Nc1cc(Cl)ccc1Cl	9.13% (active)
CC(C)CC1C(=O)N(Cc2cn(CC3CCCCC3)nn2)CCS(=O)(=O)N1Cc1ccc(-c2ccc(Cl)cc2)cc1 (stereo not given)	-0.31% (inactive)
CC(=O)NC(Cc1ccccc1)C(=O)NC1CCN(c2ncccc2[N+](=O)[O-])CC1 (stereo not given)	-2.81% (inactive)
